Results filed as inconclusive are left out. Where a structure was tested more than once in an assay, its records may differ in their call. Activity calls are given as the source filed them. The calls were made as follows: active = hit-call score of the fitted dose curve at least 0.9, where 1 is the maximum; inconclusive = response in the unintended direction; inactive = score below 0.9.
Columns and labels:
[1] = ACEA_AR_agonist_AUC_viability: ACEA Biosciences xCELLigence Real-Time Cell Analysis on Androgen Receptor Agonism for Viability (AID 2283775);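 as to AC50: viability read 80 hours after compound addition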
Outline: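 Read-out is area under the impedance curve at 80 h post-dose in 22Rv1 cells, with DMSO as baseline and signal loss taken as reduced viability. Compounds ran in duplicate from 100 uM final.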

[2] = ACEA_AR_antagonist_AUC_viability: ACEA Biosciences xCELLigence Real-Time Cell Analysis on Androgen Receptor Antagonism for Viability (AID 2283776);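 also: 22Rv1 human prostate cancer cells growing on impedance electrode plates; area under impedance growth curve at 80 h after dosing as viability; hits lower the growth signal relative to DMSO meaning cytotoxicity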
Outline: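 Impedance read-out (RT-CES): area under growth curve at 80 h post-dose, loss of signal scored vs DMSO baseline. 22Rv1 cells; 8-pt 1:4 series, top 100 uM final, ≤0.5% DMSO; biological duplicate.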

[3] = ACEA_ER_AUC_viability: ACEA Biosciences xCELLigence Real-Time Cell Analysis on Estrogen Receptor Agonism for Viability (AID 2283782);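 also: continuous compound exposure with impedance area under curve over 80 h; hit means loss of impedance signal meaning reduced cell growth or viability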
Outline: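 T-47D; phenol red-free RPMI1640 + 10% CS-FBS; 8 conc., 1:4 serial, max 100 uM final, ≤0.5% DMSO; n = 2; continuous exposure; impedance monitored to 80 h post-dose; AUC vs DMSO.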

[4] = system: frog Estrogen Receptor (ESR1), gene 398734; assay: ATG_frER1_XSP1: Attagene TRANS-FACTORIAL Multi-Species (XSP1) HepG2 Assay for frog Estrogen Receptor (ESR1) (AID 2283777)
Outline: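 Human hepatoma HepG2 cells carried transiently transfected multiplexed Gal4-driven reporters and were exposed to test chemicals for 24 hours. Transcripts were quantified by fluorescent RT-PCR with capillary electrophoresis, referenced to DMSO.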

[5] = system: zebrafish Estrogen Receptor (ESR2A), gene 317734; assay: ATG_zfER2a_XSP1: Attagene TRANS-FACTORIAL Multi-Species (XSP1) HepG2 Assay for zebrafish Estrogen Receptor (ESR2A) (AID 2283778)
Outline: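 Cells were transfected, dosed for 24 h, then total RNA was isolated. After oligo(dT) reverse transcription, reporter sequences were amplified, FAM-labelled by primer extension, digested with HpaI and sized by capillary electrophoresis; DMSO served as baseline.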

[6] = molecular target: chicken Estrogen Receptor (ESR1), ESR1 (gene 396099) (UniProt P06212); assay: ATG_chERa_XSP1: Attagene TRANS-FACTORIAL Multi-Species (XSP1) HepG2 Assay for chicken Estrogen Receptor (ESR1) (AID 2283779)
Outline: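 Human liver HepG2, transient MRTU transfection (NR-Gal4 chimeras, GAL4-UAS reporters); 24 h compound exposure; 3 nM 6-alpha-fluorotestosterone in medium. Total RNA → RT-PCR → 6-FAM primer extension → HpaI → CE. Positive direction vs DMSO baseline.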

[7] = molecular target: Estrogen receptor (Homo sapiens) (UniProt P03372); assay: ATG_hERa_XSP1: Attagene TRANS-FACTORIAL Multi-Species (XSP1) HepG2 Assay for human Estrogen Receptor (ESR1) (AID 2283780)
Outline: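 HepG2 cells transiently transfected with GAL4-UAS reporter units and chimeric NR-Gal4 constructs; 24 h after dosing, reporter mRNA quantified by RT-PCR and capillary electrophoresis. Medium contained 3 nM 6-alpha-fluorotestosterone; activity fitted as gain-of-signal versus DMSO.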

[8] = system: turtle Estrogen Receptor (ESR1), gene 101933533; assay: ATG_trERa_XSP1: Attagene TRANS-FACTORIAL Multi-Species (XSP1) HepG2 Assay for turtle Estrogen Receptor (ESR1) (AID 2283781)
Outline: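 Activity was taken as gain of reporter transcript over DMSO controls. HepG2 cells carrying GAL4-UAS-driven reporters were exposed for 24 h before RNA was extracted and reporter sequences were measured by fluorescence after capillary separation.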

[9] = molecular target: GAL4 Transcription Factor (Internal Marker), GAL4 (gene 855828) (UniProt P04386); assay: ATG_GAL4_XSP1: Attagene TRANS-FACTORIAL Multi-Species (XSP1) HepG2 Assay for GAL4 Transcription Factor (Internal Marker) (AID 2283789)
Outline: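 HepG2 cells transiently transfected with multiplexed GAL4-UAS reporter units were exposed for 24 h with 3 nM 6-alpha-fluorotestosterone present. Reporter mRNA was quantified by RT-PCR, FAM labelling, HpaI digestion and capillary electrophoresis; background-control readout, gain-of-signal versus DMSO.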

[10] = ATG_M_06_XSP1: Attagene TRANS-FACTORIAL Multi-Species (XSP1) HepG2 Assay for M06 Transcription Factor (Internal Marker) (AID 2283790)
Outline: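 Transfected HepG2 multi-reporter system treated 24 h in the presence of 3 nM 6-alpha-fluorotestosterone. The M06 internal marker transcript was quantified by RT-PCR with capillary electrophoresis as a background control, and gain of signal was scored versus DMSO.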

[11] = ATG_M_61_XSP1: Attagene TRANS-FACTORIAL Multi-Species (XSP1) HepG2 Assay for M61 Transcription Factor (Internal Marker) (AID 2283797)
Outline: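 HepG2 cells transiently transfected with multiplexed GAL4-driven reporter units, dosed 24 h with 3 nM 6-alpha-fluorotestosterone present. Reporter mRNA quantified by RT-PCR, 6-FAM labelling, HpaI digestion and capillary electrophoresis; internal-marker background control, gain of signal versus DMSO.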

[12] = system: zebrafish Peroxisome Proliferator-activated Receptor gamma (PPARg), gene 557037; assay: ATG_zfPPARg_XSP1: Attagene TRANS-FACTORIAL Multi-Species (XSP1) HepG2 Assay for zebrafish Peroxisome Proliferator-activated Receptor gamma (PPARg) (AID 2283801)
Outline: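 HepG2 cells transiently transfected with GAL4-UAS reporter units including a zebrafish PPARg–GAL4 chimera, dosed 24 h with 3 nM 6-alpha-fluorotestosterone present. Reporter mRNA quantified by RT-PCR, FAM labelling, HpaI digestion and capillary electrophoresis; induction versus DMSO.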

[13] = molecular target: Nuclear receptor subfamily 1 group I member 2 (Mus musculus) (UniProt O54915); assay: ATG_mPXR_XSP1: Attagene TRANS-FACTORIAL Multi-Species (XSP1) HepG2 Assay for mouse Pregnane X Receptor (PXR) (AID 2283803)
Outline: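 Transiently transfected HepG2 cells expressing a receptor-Gal4 chimera drive a GAL4-UAS reporter; 3 nM 6-alpha-fluorotestosterone included. Reporter mRNA read 24 h post-dose by RT-PCR and capillary electrophoresis; gain of signal relative to DMSO.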

[14] = molecular target: frog Thyroid hormone Receptor alpha (TRa), thra-a (gene 397942) (UniProt P15204); assay: ATG_frTRa_XSP1: Attagene TRANS-FACTORIAL Multi-Species (XSP1) HepG2 Assay for frog Thyroid hormone Receptor alpha (TRa) (AID 2283804)
Outline: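 HepG2 cells transiently transfected with frog TRa-GAL4 chimeric reporter units, dosed 24 hr with 3 nM 6-alpha-fluorotestosterone present; reporter mRNA quantified by RT-PCR, fluorescent labelling and capillary electrophoresis, gain of signal versus DMSO.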

[15] = system: turtle Thyroid Hormone Receptor, alpha (TRa), gene 101949057; assay: ATG_trTRa_XSP1: Attagene TRANS-FACTORIAL Multi-Species (XSP1) HepG2 Assay for turtle Thyroid Hormone Receptor, alpha (TRa) (AID 2283806)
Outline: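 HepG2 cells transiently transfected with GAL4-UAS reporter units and chimeric receptor-Gal4 constructs, with 3 nM 6-alpha-fluorotestosterone present. Reporter mRNA was quantified 24 h after dosing by RT-PCR, 6-FAM labelling and capillary electrophoresis; gain of signal versus DMSO.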

[16] = molecular target: zebrafish Thyroid Hormone Receptor beta (TRb), thrb (gene 30607) (UniProt Q9PVE4); assay: ATG_zfTRb_XSP1: Attagene TRANS-FACTORIAL Multi-Species (XSP1) HepG2 Assay for zebrafish Thyroid Hormone Receptor beta (TRb) (AID 2283809)
Outline: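 HepG2 cells transiently transfected with multiplexed GAL4-UAS reporter units expressing chimeric zebrafish TRb–Gal4. Dosed 24 h with 3 nM 6-alpha-fluorotestosterone present; reporter mRNA measured by RT-PCR, HpaI digestion and capillary electrophoresis; gain of signal versus DMSO.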

[17] = ATG_M_06_XSP2: Attagene TRANS-FACTORIAL Multi-Species (XSP2) HepG2 Assay for M06 Transcription Factor (Internal Marker) (AID 2283811);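 also: hits are increases in signal above the DMSO baseline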
Outline: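 HepG2, multiplexed reporter transfection; 24 h dosing; AR stimulated with 3 nM 6-alpha-fluorotestosterone + 1.5 nM norgestrel; RNA → RT-PCR → 6-FAM primer extension → HpaI → CE. Positive direction vs DMSO.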

Chain of GAL4 Transcription Factor (Internal Marker), GAL4 (gene 855828) (P04386 whole entry, looked up, the tested form may be a part): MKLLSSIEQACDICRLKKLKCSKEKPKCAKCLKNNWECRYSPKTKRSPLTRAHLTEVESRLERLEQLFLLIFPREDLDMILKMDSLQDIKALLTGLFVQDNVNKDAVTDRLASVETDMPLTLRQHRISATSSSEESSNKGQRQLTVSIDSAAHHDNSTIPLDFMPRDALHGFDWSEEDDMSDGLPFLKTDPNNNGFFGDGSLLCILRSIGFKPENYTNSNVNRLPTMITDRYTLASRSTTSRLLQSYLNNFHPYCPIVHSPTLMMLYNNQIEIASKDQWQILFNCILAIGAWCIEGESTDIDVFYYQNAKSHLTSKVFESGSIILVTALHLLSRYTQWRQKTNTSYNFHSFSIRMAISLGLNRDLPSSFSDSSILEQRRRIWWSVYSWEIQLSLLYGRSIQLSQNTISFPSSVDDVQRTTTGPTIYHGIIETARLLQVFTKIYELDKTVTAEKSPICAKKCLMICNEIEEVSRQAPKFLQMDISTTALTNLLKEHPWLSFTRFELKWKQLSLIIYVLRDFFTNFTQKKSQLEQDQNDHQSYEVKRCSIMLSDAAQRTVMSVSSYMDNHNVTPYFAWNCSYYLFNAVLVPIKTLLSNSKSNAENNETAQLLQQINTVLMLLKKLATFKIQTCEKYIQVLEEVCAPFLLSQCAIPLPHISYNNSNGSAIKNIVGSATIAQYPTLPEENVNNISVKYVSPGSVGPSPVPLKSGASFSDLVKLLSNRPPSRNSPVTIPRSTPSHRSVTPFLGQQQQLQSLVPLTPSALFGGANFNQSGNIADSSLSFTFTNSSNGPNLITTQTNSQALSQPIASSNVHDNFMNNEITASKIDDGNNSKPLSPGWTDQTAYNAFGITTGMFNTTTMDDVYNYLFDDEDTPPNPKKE
Chain of zebrafish Thyroid Hormone Receptor beta (TRb), thrb (gene 30607) (Q9PVE4 whole entry, looked up, the tested form may be a part): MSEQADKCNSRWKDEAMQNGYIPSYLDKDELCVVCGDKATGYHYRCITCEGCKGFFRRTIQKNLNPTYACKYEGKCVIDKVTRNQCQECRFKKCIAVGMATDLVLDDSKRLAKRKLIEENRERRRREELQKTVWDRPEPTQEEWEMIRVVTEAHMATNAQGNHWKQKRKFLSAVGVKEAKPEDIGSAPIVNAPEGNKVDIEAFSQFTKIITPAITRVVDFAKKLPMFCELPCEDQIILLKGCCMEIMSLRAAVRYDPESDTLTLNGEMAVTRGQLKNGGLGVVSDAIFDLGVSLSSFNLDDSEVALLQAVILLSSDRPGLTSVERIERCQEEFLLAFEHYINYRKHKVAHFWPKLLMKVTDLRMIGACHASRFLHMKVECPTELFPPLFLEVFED
Chain of chicken Estrogen Receptor (ESR1), ESR1 (gene 396099) (P06212 whole entry, looked up, the tested form may be a part): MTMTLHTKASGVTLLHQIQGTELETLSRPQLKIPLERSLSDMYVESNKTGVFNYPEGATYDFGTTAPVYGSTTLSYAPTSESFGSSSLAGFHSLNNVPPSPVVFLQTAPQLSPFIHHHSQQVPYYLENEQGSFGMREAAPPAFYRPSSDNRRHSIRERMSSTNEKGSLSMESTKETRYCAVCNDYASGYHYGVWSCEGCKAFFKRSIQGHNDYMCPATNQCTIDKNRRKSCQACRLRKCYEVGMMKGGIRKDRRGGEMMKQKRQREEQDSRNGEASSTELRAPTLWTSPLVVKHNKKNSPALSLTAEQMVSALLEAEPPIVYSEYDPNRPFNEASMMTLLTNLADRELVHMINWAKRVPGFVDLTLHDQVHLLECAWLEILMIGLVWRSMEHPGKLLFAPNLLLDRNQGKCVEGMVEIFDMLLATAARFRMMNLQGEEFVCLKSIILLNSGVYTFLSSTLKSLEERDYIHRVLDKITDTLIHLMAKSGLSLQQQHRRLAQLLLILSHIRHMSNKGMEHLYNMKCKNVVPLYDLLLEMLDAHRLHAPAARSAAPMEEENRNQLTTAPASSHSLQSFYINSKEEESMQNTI
Chain of Estrogen receptor (Homo sapiens) (P03372 whole entry, looked up, the tested form may be a part): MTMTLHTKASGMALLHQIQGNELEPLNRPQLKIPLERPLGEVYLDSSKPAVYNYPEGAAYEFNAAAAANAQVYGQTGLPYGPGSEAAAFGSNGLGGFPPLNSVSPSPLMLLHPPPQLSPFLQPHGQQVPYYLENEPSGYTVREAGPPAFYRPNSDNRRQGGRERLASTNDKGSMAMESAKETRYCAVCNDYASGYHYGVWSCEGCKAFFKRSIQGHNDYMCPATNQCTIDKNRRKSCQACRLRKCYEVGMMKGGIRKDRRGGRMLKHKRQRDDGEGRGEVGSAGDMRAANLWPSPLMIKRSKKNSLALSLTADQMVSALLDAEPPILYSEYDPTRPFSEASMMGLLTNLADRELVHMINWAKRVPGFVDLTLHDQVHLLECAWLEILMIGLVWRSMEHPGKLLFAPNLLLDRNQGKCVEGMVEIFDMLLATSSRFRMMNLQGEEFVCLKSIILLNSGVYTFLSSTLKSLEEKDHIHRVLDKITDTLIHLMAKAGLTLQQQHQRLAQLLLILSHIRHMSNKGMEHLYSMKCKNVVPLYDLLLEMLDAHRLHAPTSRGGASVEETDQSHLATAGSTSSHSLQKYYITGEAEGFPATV
Chain of Nuclear receptor subfamily 1 group I member 2 (Mus musculus) (O54915 whole entry, looked up, the tested form may be a part): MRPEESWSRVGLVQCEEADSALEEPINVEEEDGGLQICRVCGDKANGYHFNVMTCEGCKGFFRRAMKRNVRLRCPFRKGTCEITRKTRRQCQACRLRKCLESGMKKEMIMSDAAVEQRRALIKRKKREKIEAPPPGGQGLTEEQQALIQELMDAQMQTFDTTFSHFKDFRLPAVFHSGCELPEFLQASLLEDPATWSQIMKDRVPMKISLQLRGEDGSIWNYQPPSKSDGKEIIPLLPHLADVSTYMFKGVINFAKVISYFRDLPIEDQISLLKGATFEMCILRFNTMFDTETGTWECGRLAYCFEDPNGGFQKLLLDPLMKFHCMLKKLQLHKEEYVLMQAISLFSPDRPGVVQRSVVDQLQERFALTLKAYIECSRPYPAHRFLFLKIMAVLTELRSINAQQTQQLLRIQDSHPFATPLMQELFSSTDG
Chain of frog Thyroid hormone Receptor alpha (TRa), thra-a (gene 397942) (P15204 whole entry, looked up, the tested form may be a part): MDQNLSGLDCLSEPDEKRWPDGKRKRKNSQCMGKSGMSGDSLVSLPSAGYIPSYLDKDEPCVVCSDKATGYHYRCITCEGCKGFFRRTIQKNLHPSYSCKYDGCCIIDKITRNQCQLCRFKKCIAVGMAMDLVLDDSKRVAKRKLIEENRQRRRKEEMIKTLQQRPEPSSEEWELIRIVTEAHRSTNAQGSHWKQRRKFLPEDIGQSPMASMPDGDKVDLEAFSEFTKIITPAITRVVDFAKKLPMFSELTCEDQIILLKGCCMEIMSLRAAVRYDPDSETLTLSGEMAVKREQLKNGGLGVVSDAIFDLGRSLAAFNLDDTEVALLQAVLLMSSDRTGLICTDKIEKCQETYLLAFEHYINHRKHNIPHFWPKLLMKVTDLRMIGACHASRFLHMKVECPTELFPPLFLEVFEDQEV

Structure (SMILES): CCCCc1ccc(Cl)cc1
- outcome [1]: inactive
- outcome [2]: inactive
- outcome [3]: inactive

Structure (SMILES): C=C[C@@]1(C)CC(=O)[C@]2(O)[C@@]3(C)[C@@H](O)CCC(C)(C)[C@@H]3[C@H](O)[C@H](OC(C)=O)[C@@]2(C)O1
- AC50 [1]: 6.78 µM (active)
- outcome [2]: inactive

Structure (SMILES): Cc1cc(C)n(CO)n1
- outcome [1]: inactive
- outcome [2]: inactive
- outcome [3]: inactive

Structure (SMILES): CC(=O)OC(C)c1ccccc1 (centres undefined)
- outcome [1]: inactive
- outcome [2]: inactive

Structure (SMILES): CCc1occc(=O)c1O
- outcome [1]: inactive
- outcome [2]: inactive
- outcome [3]: inactive

Structure (SMILES): Cc1ccc([N+](=O)[O-])cc1N
- outcome [1]: inactive
- outcome [2]: inactive

Structure (SMILES): CC(C)(C)C1CCC(=O)CC1
- outcome [1]: inactive
- outcome [2]: inactive
- outcome [3]: inactive

Structure (SMILES): CCC(C)(O)CCCC(C)C (centres undefined)
- outcome [1]: inactive
- outcome [2]: inactive
- outcome [3]: inactive

Structure (SMILES): O=C(O)c1cc(O)c2ccccc2c1O
- outcome [1]: inactive
- outcome [2]: inactive
- AC50 [3]: 26 µM (active)

Structure (SMILES): CC(C)(c1ccccc1)c1ccc(Nc2ccc(C(C)(C)c3ccccc3)cc2)cc1
- outcome [1]: inactive
- AC50 [2]: 11.4 µM (active)
- outcome [3]: inactive

Structure (SMILES): CC1=CC=C(C(C)C)CC1
- outcome [1]: inactive

Structure (SMILES): CCCCOCCOC(=O)COc1ccc(Cl)cc1Cl
- outcome [1]: inactive
- outcome [2]: inactive

Structure (SMILES): CC(C)c1cc(C(C)C)cc(C(C)C)c1
- outcome [1]: inactive
- outcome [2]: inactive
- outcome [3]: inactive

Structure (SMILES): CCCCNS(=O)(=O)c1ccccc1
- outcome [1]: inactive
- outcome [2]: inactive
- outcome [3]: inactive

Structure (SMILES): CC(C)(C)NC(=O)[C@H]1CC[C@H]2[C@@H]3CC[C@H]4NC(=O)C=C[C@]4(C)[C@H]3CC[C@]12C
- AC50 [1]: 78 µM (active)
- outcome [1]: inactive
- AC50 [2]: 50 µM (active)
- outcome [2]: inactive
- outcome [4]: inactive
- outcome [5]: inactive
- outcome [6]: inactive
- outcome [7]: inactive
- outcome [8]: inactive
- outcome [9]: inactive
- outcome [10]: inactive
- outcome [11]: inactive
- outcome [12]: inactive
- AC50 [13]: 3.8 µM (active)
- outcome [14]: inactive
- outcome [15]: inactive
- outcome [16]: inactive
- outcome [17]: inactive
